# Measured values reported in PubChem BioAssay AID1578 (Sanford-Burnham Center for Chemical Genomics, 2009).
# Among all 290,000 compounds or so, about 3,000 (1%) were called active. This excerpt belongs to a sample that is enriched for actives. Unmarked numbers belong to inactive results. Cut-off read from the data, not from the text of the source: active = inhibition mostly above about 36% (no sharp cut-off); inactive = mostly below about 34%.
# Assay: inhibition of NOD1-driven NF-kB reporter – cell-based, luminescence, uHTS, primary screen (AID 1578);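 note: HEK-293T reporter cells stimulated with the NOD1 agonist gamma-tri-DAP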
# Conditions: NOD1-driven NF-kB luciferase reporter cells, at 4 µM, stronger effect = higher value
row,Compound,inhibition
1,CCCCc1c(C)nc2ccc(Br)cc2c1SCCC#N,19.5%
2,COc1ccc(/C=C/C(=O)N2CCN(c3ccccn3)CC2)cc1,-37.3%
3,Cc1c(CNCc2cccs2)c(C(=O)O)c(C)n1Cc1ccccc1,8.7%
4,N/C(=N\OC(=O)c1ccccc1Cl)c1ccccn1,54.7% (active)
5,COC(=O)c1ccccc1NS(=O)(=O)c1ccc(NC(C)=O)cc1,0.6%
6,CC(C)(C)NC(=S)NCc1cccnc1,5.8%
7,Cc1ccc(CNC(=O)/C=C/c2ccc(Br)o2)cc1,-7.4%
8,O=S(=O)(c1cccs1)N1CCN(S(=O)(=O)c2cccs2)CC1,-16.1%
9,CCOc1ccccc1N(C)S(=O)(=O)c1ccc2c(c1)N(C(C)=O)CCO2,5.2%
10,Cc1ccc(-c2ccc(S(=O)(=O)NCC3CCCO3)cc2)cc1 (stereo not given),47.8%
11,CCCCn1c(=O)[nH]c(=O)c2c1nc(Cn1ncc(Cl)c(Cl)c1=O)n2CCC,85% (active)
12,CCCCC(=O)OCC(=O)c1ccc(OCC)cc1,31.2% (active)
13,COc1ccc2[nH]c3c4c(ccc3c2c1)C(=O)C=CC4=O,51% (active)
14,CC1CCC(NC(=O)COc2ccccc2C(N)=O)CC1 (stereo not given),-22%
15,CCCNC(=O)c1ccc(S(=O)(=O)c2ccc(OC)cc2)c([N+](=O)[O-])c1,63.9% (active)
16,Cc1ccc(C(=O)Nc2nnc(S(=O)(=O)N3CCCCCC3)s2)cc1,-23.3%
17,CCOC(=O)c1nnn(CC(=O)NC(=O)Nc2ccccc2)c1C(=O)OCC,-7.4%
18,C=CCn1c(Sc2nnc(C)s2)nc2c1c(=O)[nH]c(=O)n2C,-4.6%
19,CCOC(=O)C1CCN(S(=O)(=O)c2c(C)noc2C)CC1,-15.9%
20,CCCCOc1ccc(CN2CCSCC2)cc1,-28.4%

row,Compound,inhibition
1,O=C(Nc1ccc(Cl)cc1)Nc1cccnc1,-14.9%
2,c1ccc(CCSc2ncnc3nc[nH]c23)cc1,-1.6%
3,O=C(CCc1ccccc1)c1ccc2c(c1)OCCCO2,-67.4%
4,O=C(CNC(=O)c1cccs1)NCCN1CCN(Cc2ccccc2)CC1,-22.6%
5,CCC1CCCCN1C(=O)CCCc1ccccc1 (stereo not given),-21%
6,CCCC(c1nnnn1C(C)(C)C)N1CCN(c2ccccc2)CC1 (stereo not given),-12.7%
7,N#Cc1cc(C(=O)c2ccccc2O)cn(-c2nccs2)c1=O,-9.7%
8,Nc1nc(Cl)cc(N2CCC(c3cc(-c4ccc(Cl)cc4Cl)n[nH]3)CC2)n1,34.5%
9,CCOc1cc(C(C(=O)NCC2CCCO2)N(C(=O)Cn2nnc3ccccc32)c2ccccc2C(C)=O)ccc1O (stereo not given),-47.9%
10,NC(=O)COC(=O)c1ccc(NS(=O)(=O)c2ccc3c(c2)OCCO3)cc1,-9.9%
11,CCOC(=O)C1=C(C)N=C2c3ccccc3C(=O)C2C1c1ccc(Br)cc1 (stereo not given),72.4% (active)
12,C/C(=N\NC(=O)c1c[nH]c2ccccc12)c1ccccn1,-30.8%
13,O=[N+]([O-])c1ccc(-c2ccc(/C=N/Nc3nc(N4CCCC4)nc(N4CCCC4)n3)o2)cc1,-26.6%
14,Cc1nc2cc(-c3ccccc3)[nH]n2c(=O)c1C,-59.1%
15,Cc1ccccc1CN1CCC(n2nccc2NC(=O)c2cccnc2)CC1,-23.7%
16,Cc1cccc(NS(=O)(=O)c2ccc(NC(=O)N3CCCCC3)cc2)c1,22.5%
17,Cc1ccc2oc(C(=O)N(CCO)Cc3ccccc3)c(C)c2c1,-6.1%
18,O=C(/C=C\Nc1ccc2c(c1)OCO2)c1cccs1,-64.5%
19,C#CCOC(=O)c1cc(Cl)c(=O)n(Cc2ccc(Cl)cc2Cl)c1,12.3%
20,CN1CCN(S(=O)(=O)c2ccc(Sc3nnnn3-c3ccccc3)c([N+](=O)[O-])c2)CC1,93.5% (active)

row,Compound,inhibition
1,COCCOC(=O)C1=C(C)Nc2cc(=O)[nH]c(=O)n2C1c1cccc([N+](=O)[O-])c1 (stereo not given),5%
2,COc1cc(/C=N/Nc2ccccn2)cc(OC)c1O,46.4% (active)
3,CCN1CCN(CC(O)COCCOc2ccc(Br)cc2)CC1 (stereo not given),-19.1%
4,CC(=O)c1cccc(NC(=O)Cn2cnc(S(=O)(=O)N3CCOCC3)c2)c1,-18.3%
5,CCC(C)c1ccc(OCC(=O)NNC(=O)C2CCCCC2)cc1 (stereo not given),-4.3%
6,O=C(NNC(=O)c1ccccc1C(F)(F)F)c1csc(N2CCOCC2)n1,-87.8%
7,C=CCn1c(/N=C/c2ccc(OC)cc2)nc2ccccc21,-6.3%
8,Cc1cc(-c2ccc(C)c(S(=O)(=O)NCCCN3CCN(c4ccccc4)CC3)c2)on1,17.3%
9,NS(=O)(=O)c1ccc(CNC(=O)CSc2ccccc2)cc1,-19.9%
10,N#C/C(=C\c1ccccc1[N+](=O)[O-])C(=O)NCc1ccccc1,-5%
11,CC1=CC(C)(C)Nc2ccc(OC(=O)c3ccco3)cc21,98.8% (active)
12,COc1ccccc1CNCc1cccc(Oc2ccccc2)c1,-7.9%
13,COc1ccc(CN(C)S(=O)(=O)c2nnc(NC(=O)c3cccc(OC)c3)s2)cc1,7.1%
14,Cc1cc(C)c(S(=O)(=O)N2CCOCC2)c(C)c1N(C)S(=O)(=O)c1ccccc1,-19.6%
15,c1ccc(Cc2nnc(Sc3ccccc3)c3ccccc23)cc1,40.8%
16,Cc1nc(SCC(N)=O)c(C#N)c(C)c1C,5.5%
17,CSCC(=O)N1CCC(Oc2cccc(C(=O)NCc3ccccn3)c2)CC1,-24%
18,Clc1ccc(CNC2CCCC2)cc1,9.1%
19,COc1ccc(CNCc2ccc3c(c2)OCO3)c(OC)c1OC,-18%
20,CC(=C/c1ccc(C(C)C)cc1)/C=N/NC(=O)CSc1ccccn1,-42.7%
